The nature of experiment [1]: Viability qHTS for spleen associated tyrosine kinase inhibitor (SYKi) naive MV4-11 cells (AID 1963823). Note: nearly all actives have a fitted effect of over 40% in size. An outline of the steps: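 Seeding of 500 SYKi-naive MV4-11 cells per well onto pre-dispensed compounds preceded a 72 hr incubation at 37 C. Luminescent CellTiter-Glo signal, read after 10 min at room temperature, reflected viable cells.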
Experiment [2] can be described thus: Viability qHTS for spleen associated tyrosine kinase inhibitor (SYKi) drug resistant MV4-11 cells (AID 1963824). Note: nearly all actives have a fitted effect of over 35% in size. In short, it runs like this:
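CellTiter-Glo luminescence, read 10 min after reagent addition, reports viability after a 72 hr compound exposure. Cells are an MV4-11 line made resistant to SYK inhibition, seeded at 500 per well onto compound-containing plates.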
(Quantitative high-throughput screening tests each substance at several concentrations.)

Structures are written as SMILES. Inconclusive results are not listed. The source made the active and inactive calls. Calls come from the whole dose curve; as a rule, active = well fitted cell-killing curve with a large enough effect; inconclusive = small, poorly fitted or top-dose-only effect, or effect the other way; inactive = no such curve, though single readings can be large or run the other way.
Potency is the fitted concentration of half-maximal effect.

Turning to `COc1cc(-c2cccc(O)c2)cc2c1OCO2`, the Potency result in experiment [1] and in experiment [2] was “inactive” throughout.
On to `C[C@@H]1O[C@@H](OC[C@H]2O[C@@H](OC(CCCCc3ccc(O)cc3)CCc3ccc(O)cc3)[C@H](O)[C@@H](O)[C@@H]2O)[C@H](O)[C@H](O)[C@H]1O` (some centres undefined), for which the Potency entry in experiment [1] and in experiment [2] was “inactive” each time.
Consider `CC(C)=CCc1cc(O[C@@H]2O[C@H](CO[C@@H]3OC[C@](O)(CO)[C@H]3O)[C@@H](O)[C@H](O)[C@H]2O)ccc1O`, for which the Potency result in experiment [1] and in experiment [2] was “inactive” each time.
Consider `C/C=C(/C=C(C)/C=C/C=C/C=C(\C)C(=O)C12OC1C(O)(CCO)NC2=O)C(=O)OC` (centres undefined), for which the Potency was 8.93 µM (active) in experiment [1] and 11.2 µM (active) in experiment [2].
With `CC(C)=CCC[C@](C)(O[C@@H]1O[C@H](CO)[C@@H](O)[C@H](O)[C@H]1O)[C@H]1CC[C@]2(C)[C@@H]1[C@H](O)CC1[C@@]3(C)CC[C@H](O)C(C)(C)C3[C@@H](O[C@@H]3O[C@H](CO)[C@@H](O)[C@H](O)[C@H]3O[C@@H]3OC[C@@H](O)[C@H](O)[C@H]3O)C[C@]12C` (some centres undefined), the viability (% of control) in experiment [1] was 84.7% [at 9.25 µM] (inactive). Besides, the viability, % of control in experiment [2] is 84.8% [at 9.25 µM] (inactive).
`COc1cc(C(CO)C(OC2OC(CO)C(O)C(O)C2O)c2ccc(O)c(OC)c2)ccc1O` (centres undefined): the Potency result in experiment [1] and in experiment [2] was “inactive” each time.
With `COc1cc(C2Oc3c(OC)cc(/C=C/C(=O)OC[C@H]4O[C@@H](OC(C)(C)C(=O)O)[C@H](O)[C@@H](O)[C@@H]4O)cc3C2CO)ccc1O` (some centres undefined), the Potency result in experiment [1] and in experiment [2] was “inactive” each time.
On to `COC(=O)C1=COC(OC2OC(CO)C(O)C(O)C2O)C2C(C)CC(=O)C12O` (centres undefined), for which the Potency entry in experiment [1] and in experiment [2] was “inactive” in each case.
On to `COC(=O)C1=CO[C@@H](O[C@@H]2O[C@H](CO)[C@@H](O)[C@H](O)[C@H]2O)[C@@H]2[C@@](C)(O)[C@@H](OC(=O)/C=C/c3ccc(O)cc3)C[C@]12O`, for which the Potency entry in experiment [1] and in experiment [2] was “inactive” throughout.
As to `CC(C/C=C/C(C)(C)O)C1CCC(C)(O)C(O)C1` (centres undefined), the Potency result in experiment [1] and in experiment [2] was “inactive” each time.
As for `C[C@@H]1C[C@H]2[C@@H]3CCC4=CC(=O)C=C[C@]4(C)[C@@]3(F)[C@@H](O)C[C@]2(C)[C@@]1(O)C(=O)COP(=O)(O)O`, the Potency entry in experiment [1] and in experiment [2] was “inactive” throughout.
On to `C=C1C[C@H](O)[C@@H](O)[C@@]2(C)C1[C@@H](O)[C@H]1OC(=O)C3[C@@H](C)[C@@H](O)[C@H](O)C2[C@]31C` (some centres undefined), for which the Potency result in experiment [1] and in experiment [2] was “inactive” in each case.
Take `CCn1cc(C2=NOC(C(=O)Nc3c(C)n(C)n(-c4ccccc4)c3=O)C2)c(C)n1` (centres undefined): the Potency result in experiment [1] and in experiment [2] was “inactive” each time.
For the compound `C=C[C@H]1[C@H](O[C@@H]2O[C@H](CO)[C@@H](O)[C@H](O)[C@H]2O)OC=C2C(=O)N3Cc4c([nH]c5ccccc5c4=O)[C@@H]3C[C@H]21`, the Potency entry in experiment [1] and in experiment [2] was “inactive” in each case.
Turning to `C[C@@H]1C/C=C/C=C\C=C\C=C\[C@H](O[C@@H]2O[C@H](C)[C@@H](O)[C@H](N)[C@@H]2O)C[C@@H]2O[C@](O)(C[C@@H](O)C[C@H]3O[C@@H]3/C=C/C(=O)O1)C[C@H](O)[C@H]2C(=O)O`, the Potency entry in experiment [1] and in experiment [2] was “inactive” in each case.
For the compound `CC1CC(=O)[C@]2(O)C(C(=O)OCCc3ccc(O)c(O)c3)=CO[C@@H](O[C@@H]3O[C@H](CO)[C@@H](O)[C@H](O)[C@H]3O)[C@H]12` (some centres undefined), the Potency entry in experiment [1] and in experiment [2] was “inactive” in each case.
Consider `C=CCc1ccc(O[C@@H]2O[C@H](CO[C@@H]3O[C@@H](C)[C@H](O)[C@@H](O)[C@H]3O)[C@@H](O)[C@H](O)[C@H]2O)cc1`, for which the Potency entry in experiment [1] and in experiment [2] was “inactive” throughout.
For the compound `CC(C)C[C@H](NC(=O)[C@@H]1O[C@H]1C(=O)O)C(=O)NCCCCN=C(N)N`, the Potency result in experiment [1] and in experiment [2] was “inactive” throughout.
In the case of `COC(=O)CC1CC(c2ccc(O)cc2)=NO1` (centres undefined), the Potency result in experiment [1] and in experiment [2] was “inactive” each time.
As for `C[C@@H]1O[C@@H](O[C@@H]2[C@@H](O)[C@H](O[C@@H]3[C@@H](O)[C@@H](O)[C@H](O[C@H]4[C@H](OC(=O)[C@]56CCC(C)(C)C[C@H]5C5=CCC7[C@@]8(C)C[C@H](O)[C@H](O[C@@H]9O[C@H](C(=O)O)[C@@H](O)[C@H](O)[C@H]9O)[C@@](C)(CO)C8[C@H](O)C[C@@]7(C)[C@]5(C)CC6)OC[C@H](O)[C@@H]4O)O[C@H]3C)OC[C@H]2O)[C@H](O)[C@H](O)[C@H]1O` (some centres undefined), the viability (% of control) in experiment [1] was 78.4% [at 9.25 µM] (inactive). Besides, the viability, % of control in experiment [2] is 89.9% [at 9.25 µM] (inactive).
As for `O=C(O)/C=C/c1ccc2occc2c1O[C@@H]1O[C@H](CO)[C@@H](O)[C@H](O)[C@H]1O`, the Potency entry in experiment [1] and in experiment [2] was “inactive” each time.
In the case of `CN(C)C/C=C/C(=O)Nc1cc2c(Nc3ccc(F)c(Cl)c3)ncnc2cc1OC1CCOC1` (centres undefined), the Potency is 1.16 µM (active) in experiment [1] and 1.3 µM (active) in experiment [2].

These data come from PubChem BioAssay (NCATS).
